# Results from ChEMBL document CHEMBL3988442, “University of Dundee, Small-Polar-MMV Screening Library” (2021).
# For some assays here: Entries with a potency or affinity are not part of this list.
# Legend:
# Design in all cases: scale not given: direction of the effect not stated beside the values
# [1] = target: Protein translocase subunit SecA (Escherichia coli (strain K12)) (UniProt P10408); test: Assay to Identify E. coli SecA ATPase Inhibitors; assay type: functional; settings: 30 µM
# [2] = target: T1, Ubiquitin-activating enzyme e1, putative (Leishmania donovani (strain BPK282A1)) (UniProt E9BSI1); test: Leishmania donovani Ubiquitin Activating Enzyme (LdE1); assay type: functional; settings: 30 µM
# T1 sequence (whole entry): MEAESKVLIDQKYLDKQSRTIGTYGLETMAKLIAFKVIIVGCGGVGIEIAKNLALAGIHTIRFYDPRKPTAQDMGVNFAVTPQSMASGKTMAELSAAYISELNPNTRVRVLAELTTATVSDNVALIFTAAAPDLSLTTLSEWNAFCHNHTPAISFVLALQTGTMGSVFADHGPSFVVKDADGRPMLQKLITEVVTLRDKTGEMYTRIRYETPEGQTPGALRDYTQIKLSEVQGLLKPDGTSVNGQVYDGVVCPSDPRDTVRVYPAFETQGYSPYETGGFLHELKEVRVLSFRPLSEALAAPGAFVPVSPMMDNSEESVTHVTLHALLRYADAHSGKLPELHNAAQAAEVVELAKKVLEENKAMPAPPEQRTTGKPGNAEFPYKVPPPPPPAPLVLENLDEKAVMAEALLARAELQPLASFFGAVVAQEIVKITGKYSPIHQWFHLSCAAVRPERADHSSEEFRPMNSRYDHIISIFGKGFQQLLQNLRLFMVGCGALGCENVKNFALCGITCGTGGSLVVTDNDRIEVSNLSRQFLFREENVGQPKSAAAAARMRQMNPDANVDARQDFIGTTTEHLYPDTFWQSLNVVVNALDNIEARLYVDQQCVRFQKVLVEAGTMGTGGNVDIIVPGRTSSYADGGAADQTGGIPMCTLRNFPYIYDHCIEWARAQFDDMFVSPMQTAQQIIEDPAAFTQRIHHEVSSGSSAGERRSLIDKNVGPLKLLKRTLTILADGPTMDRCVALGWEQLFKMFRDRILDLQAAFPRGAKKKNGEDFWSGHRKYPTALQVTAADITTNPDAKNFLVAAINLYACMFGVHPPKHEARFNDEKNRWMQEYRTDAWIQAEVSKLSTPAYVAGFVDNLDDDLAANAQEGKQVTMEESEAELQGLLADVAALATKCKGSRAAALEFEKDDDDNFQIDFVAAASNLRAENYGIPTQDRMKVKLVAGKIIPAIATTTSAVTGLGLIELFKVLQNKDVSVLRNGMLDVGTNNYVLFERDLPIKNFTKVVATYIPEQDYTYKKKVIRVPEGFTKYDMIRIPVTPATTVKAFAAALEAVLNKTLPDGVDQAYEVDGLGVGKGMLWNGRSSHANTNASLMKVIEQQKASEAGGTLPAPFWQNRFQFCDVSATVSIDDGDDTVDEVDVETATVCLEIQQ
# [3] = target: Sialic acid-binding Ig-like lectin 9 (Homo sapiens) (UniProt Q9Y336); test: Hs-Siglec9 ALPHAscreen SOP 20170721; settings: 10 µM
# Sialic acid-binding Ig-like lectin 9 (Homo sapiens), sequence (Q9Y336 whole entry): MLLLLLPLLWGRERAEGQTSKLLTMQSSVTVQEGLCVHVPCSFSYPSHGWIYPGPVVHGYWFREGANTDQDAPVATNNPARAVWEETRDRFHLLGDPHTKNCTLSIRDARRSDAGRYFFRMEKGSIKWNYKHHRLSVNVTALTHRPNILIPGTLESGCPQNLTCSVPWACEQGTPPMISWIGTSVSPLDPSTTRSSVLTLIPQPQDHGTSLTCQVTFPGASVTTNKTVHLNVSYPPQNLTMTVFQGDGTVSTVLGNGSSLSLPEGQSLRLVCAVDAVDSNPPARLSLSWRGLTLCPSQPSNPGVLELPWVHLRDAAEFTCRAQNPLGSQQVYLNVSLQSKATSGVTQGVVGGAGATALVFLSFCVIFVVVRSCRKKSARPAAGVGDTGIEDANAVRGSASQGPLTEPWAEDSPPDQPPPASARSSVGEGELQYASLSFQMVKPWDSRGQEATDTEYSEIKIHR
# [4] = system: Trypanosoma cruzi; test: Trypanosoma cruzi phosphomannomutase and mannose-1-phosphate guanylyltransferase assay; assay type: functional; settings: 10 µM
# [5] = target: T2, Arginase-2, mitochondrial (Homo sapiens) (UniProt P78540); test: in vitro enzyme assay to detect the production of urea directly proportional to the activity of Arginase II; assay type: functional; settings: 33.3 µM; note: in the data most compounds retested in dose-response had high values
# T2 sequence (whole entry): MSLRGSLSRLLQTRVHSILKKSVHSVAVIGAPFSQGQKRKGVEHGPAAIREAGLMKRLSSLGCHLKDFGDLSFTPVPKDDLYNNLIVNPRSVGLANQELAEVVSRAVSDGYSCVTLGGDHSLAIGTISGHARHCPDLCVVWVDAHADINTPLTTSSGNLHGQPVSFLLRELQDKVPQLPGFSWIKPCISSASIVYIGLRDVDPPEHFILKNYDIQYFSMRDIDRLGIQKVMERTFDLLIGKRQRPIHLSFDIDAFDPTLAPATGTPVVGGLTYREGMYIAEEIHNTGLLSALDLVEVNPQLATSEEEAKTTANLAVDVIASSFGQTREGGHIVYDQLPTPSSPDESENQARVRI
# [6] = target: T3, Proteasome subunit beta (Trypanosoma cruzi) (UniProt O96673); test: Trypanosoma cruzi proteasome chymotrypsin-like activity (TcProtChymo) assay.; note: in the data most compounds retested in dose-response had high values; assay type: functional; settings: 9.37 µM
# T3 sequence (whole entry): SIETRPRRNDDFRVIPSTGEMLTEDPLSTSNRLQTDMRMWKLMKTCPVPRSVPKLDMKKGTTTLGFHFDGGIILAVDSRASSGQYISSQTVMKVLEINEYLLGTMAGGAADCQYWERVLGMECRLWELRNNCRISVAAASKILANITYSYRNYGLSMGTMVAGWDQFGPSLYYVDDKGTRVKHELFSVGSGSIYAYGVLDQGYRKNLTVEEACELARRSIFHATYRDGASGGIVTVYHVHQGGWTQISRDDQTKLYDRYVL
# [7] = organism: Homo sapiens; test: To identify inhibition of the IFN signalling (Jak-Stat) pathway via expression of an eGFP reporter gene under the control of an IFN-stimulated response element (ISRE) containing MxA promoter.; assay type: functional; settings: 30 µM
# [8] = target: T4, Tyrosyl-tRNA synthetase, putative (Trypanosoma cruzi (strain CL Brener)) (UniProt Q4DSP6); test: Trypanosoma cruzi tyrosyl tRNA synthetase (TcYRS) _High Tyrosine SOP; assay type: functional; settings: 30 µM; note: in the data most compounds retested in dose-response had high values
# T4 sequence (whole entry): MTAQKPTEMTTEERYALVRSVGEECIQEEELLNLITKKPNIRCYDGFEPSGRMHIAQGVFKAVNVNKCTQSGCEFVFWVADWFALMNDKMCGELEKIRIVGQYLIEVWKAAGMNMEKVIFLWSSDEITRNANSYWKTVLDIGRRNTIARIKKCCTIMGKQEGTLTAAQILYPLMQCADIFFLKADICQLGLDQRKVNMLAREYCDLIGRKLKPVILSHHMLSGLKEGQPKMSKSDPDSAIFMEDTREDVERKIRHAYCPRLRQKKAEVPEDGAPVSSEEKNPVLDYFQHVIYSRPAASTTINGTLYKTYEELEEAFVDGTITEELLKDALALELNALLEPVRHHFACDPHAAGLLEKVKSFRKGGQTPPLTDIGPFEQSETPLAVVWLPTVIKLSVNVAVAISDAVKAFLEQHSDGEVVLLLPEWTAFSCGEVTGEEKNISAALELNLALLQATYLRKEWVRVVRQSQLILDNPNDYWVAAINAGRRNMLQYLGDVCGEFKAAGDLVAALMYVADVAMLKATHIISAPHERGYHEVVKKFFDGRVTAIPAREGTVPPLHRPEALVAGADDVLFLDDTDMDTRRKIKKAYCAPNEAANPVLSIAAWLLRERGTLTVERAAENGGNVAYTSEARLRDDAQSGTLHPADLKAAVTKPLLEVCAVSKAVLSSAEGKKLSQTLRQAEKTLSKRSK
# [9] = target: T4, Tyrosyl-tRNA synthetase, putative (Trypanosoma cruzi (strain CL Brener)); test: Trypanosoma cruzi tyrosyl tRNA synthetase (TcYRS) SOP; assay type: functional; settings: 30 µM
# [10] = target: Chromo domain-containing protein 1 (Saccharomyces cerevisiae (strain ATCC 204508 / S288c) (Baker's yeast)) (UniProt P32657); test: ScCHD-1 Enzyme Inhibition Assay; assay type: functional; settings: 30 µM; note: in the data most compounds retested in dose-response had high values
# Chromo domain-containing protein 1 (Saccharomyces cerevisiae (strain ATCC 204508 / S288c) (Baker's yeast)), sequence (P32657 whole entry, the tested form may be a part): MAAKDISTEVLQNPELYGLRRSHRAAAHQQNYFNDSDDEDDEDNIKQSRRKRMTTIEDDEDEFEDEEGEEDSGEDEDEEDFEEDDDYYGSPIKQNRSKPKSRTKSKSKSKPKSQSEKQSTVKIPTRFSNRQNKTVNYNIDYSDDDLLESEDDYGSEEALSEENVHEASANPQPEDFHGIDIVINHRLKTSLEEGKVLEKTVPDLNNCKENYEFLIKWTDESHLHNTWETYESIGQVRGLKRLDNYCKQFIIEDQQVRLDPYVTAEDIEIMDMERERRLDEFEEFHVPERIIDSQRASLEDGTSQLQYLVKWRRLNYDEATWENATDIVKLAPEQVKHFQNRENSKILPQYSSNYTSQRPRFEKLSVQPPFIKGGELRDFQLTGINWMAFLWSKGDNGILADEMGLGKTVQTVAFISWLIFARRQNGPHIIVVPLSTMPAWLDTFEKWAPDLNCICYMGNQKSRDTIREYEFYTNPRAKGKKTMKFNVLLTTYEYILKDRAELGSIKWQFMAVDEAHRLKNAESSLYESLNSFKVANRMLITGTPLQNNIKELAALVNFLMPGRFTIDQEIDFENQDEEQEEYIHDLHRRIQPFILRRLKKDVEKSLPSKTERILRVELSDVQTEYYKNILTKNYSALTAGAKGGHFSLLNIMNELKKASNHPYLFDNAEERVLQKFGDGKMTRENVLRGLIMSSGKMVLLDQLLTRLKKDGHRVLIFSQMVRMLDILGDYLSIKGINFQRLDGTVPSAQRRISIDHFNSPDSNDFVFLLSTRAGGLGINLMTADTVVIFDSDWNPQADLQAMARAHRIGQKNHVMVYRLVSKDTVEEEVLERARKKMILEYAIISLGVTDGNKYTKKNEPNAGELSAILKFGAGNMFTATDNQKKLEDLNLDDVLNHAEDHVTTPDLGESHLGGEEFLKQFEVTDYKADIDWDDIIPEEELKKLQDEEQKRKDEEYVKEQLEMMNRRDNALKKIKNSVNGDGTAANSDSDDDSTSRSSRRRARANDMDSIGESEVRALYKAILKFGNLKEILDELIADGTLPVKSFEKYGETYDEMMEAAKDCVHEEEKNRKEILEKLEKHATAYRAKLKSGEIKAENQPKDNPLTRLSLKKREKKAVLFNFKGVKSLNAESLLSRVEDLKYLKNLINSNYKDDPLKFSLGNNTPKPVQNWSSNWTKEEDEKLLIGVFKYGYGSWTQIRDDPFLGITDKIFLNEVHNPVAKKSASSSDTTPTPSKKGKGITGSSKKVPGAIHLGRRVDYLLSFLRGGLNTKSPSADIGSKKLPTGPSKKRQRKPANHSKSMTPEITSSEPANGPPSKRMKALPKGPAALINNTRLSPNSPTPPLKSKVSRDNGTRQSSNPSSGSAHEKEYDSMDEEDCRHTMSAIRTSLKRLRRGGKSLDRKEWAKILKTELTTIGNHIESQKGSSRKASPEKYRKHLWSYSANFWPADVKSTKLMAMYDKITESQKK
# Protein translocase subunit SecA (Escherichia coli (strain K12)), sequence (P10408 whole entry): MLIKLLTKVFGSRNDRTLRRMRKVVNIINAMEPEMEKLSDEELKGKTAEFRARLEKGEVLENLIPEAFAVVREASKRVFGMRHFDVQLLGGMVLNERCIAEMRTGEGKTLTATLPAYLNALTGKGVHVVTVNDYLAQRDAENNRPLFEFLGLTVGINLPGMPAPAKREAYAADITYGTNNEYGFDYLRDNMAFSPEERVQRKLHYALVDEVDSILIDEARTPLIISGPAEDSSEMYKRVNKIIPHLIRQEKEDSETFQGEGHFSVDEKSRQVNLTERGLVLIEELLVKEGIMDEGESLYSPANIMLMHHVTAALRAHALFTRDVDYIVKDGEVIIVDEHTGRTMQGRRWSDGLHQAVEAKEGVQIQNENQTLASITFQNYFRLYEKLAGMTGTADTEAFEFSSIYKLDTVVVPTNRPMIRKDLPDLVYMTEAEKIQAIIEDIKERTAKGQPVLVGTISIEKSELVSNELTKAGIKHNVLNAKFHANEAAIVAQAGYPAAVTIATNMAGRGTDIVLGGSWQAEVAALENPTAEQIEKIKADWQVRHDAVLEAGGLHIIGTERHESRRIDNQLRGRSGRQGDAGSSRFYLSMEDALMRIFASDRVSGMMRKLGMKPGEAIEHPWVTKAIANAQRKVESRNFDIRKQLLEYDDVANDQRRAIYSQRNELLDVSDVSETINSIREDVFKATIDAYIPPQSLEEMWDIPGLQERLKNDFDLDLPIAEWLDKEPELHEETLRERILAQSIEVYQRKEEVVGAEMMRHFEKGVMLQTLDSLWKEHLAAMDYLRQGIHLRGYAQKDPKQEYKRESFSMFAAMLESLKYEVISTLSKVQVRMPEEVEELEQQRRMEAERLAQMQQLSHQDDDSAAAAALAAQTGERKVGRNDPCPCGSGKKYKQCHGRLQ
smiles,measurement,setting,value
Cc1c[nH]cc1C(=O)N1CCN(CCc2cccs2)CC1,Percent Effect,[1],-4.85%
same,Percent Effect,[2],5.13%
same,Percent Effect,[3],-6.52%
same,Percent Effect,[4],3.29%
same,Percent Effect,[5],2.05%
same,Percent Effect,[6],-3.67%
same,Percent Effect,[7],3.15%
same,Percent Effect,[8],5.26%
same,Percent Effect,[9],8.43%
same,Percent Effect,[10],0.816%
COc1ccc(C(C)NC(=O)NCCCn2cncn2)cc1F (stereo not given),Percent Effect,[1],-2.93%
same,Percent Effect,[2],16%
same,Percent Effect,[3],2.65%
same,Percent Effect,[4],-0.602%
same,Percent Effect,[5],1.77%
same,Percent Effect,[6],8.57%
same,Percent Effect,[7],-15.1%
same,Percent Effect,[8],6.84%
same,Percent Effect,[9],17.9%
same,Percent Effect,[10],-9.21%
O=C1CC2(CCCNC2)C(=O)N1Cc1ccc(F)cc1 (stereo not given),Percent Effect,[1],-2.69%
same,Percent Effect,[2],11.7%
same,Percent Effect,[3],-3.81%
same,Percent Effect,[4],-5.82%
same,Percent Effect,[5],2.28%
same,Percent Effect,[6],6.95%
same,Percent Effect,[7],15.5%
same,Percent Effect,[8],0.966%
same,Percent Effect,[9],-2.5%
same,Percent Effect,[10],-0.664%
CCn1c(CN2CCCC2)nnc1C1CCN(Cc2ccc(C)o2)CC1,Percent Effect,[1],-1.86%
same,Percent Effect,[2],0%
same,Percent Effect,[3],4.03%
same,Percent Effect,[4],6.89%
same,Percent Effect,[5],13.6%
same,Percent Effect,[6],13.9%
same,Percent Effect,[7],2.8%
same,Percent Effect,[8],6.92%
same,Percent Effect,[9],19.5%
same,Percent Effect,[10],-6.17%
O=C(c1cc(C2CC2)on1)N1CC[C@]2(C[C@H](Oc3cccnc3)CO2)C1,Percent Effect,[1],-7.12%
same,Percent Effect,[2],1.3%
same,Percent Effect,[3],-0.278%
same,Percent Effect,[4],6.52%
same,Percent Effect,[5],-12.2%
same,Percent Effect,[6],6.27%
same,Percent Effect,[7],-3.24%
same,Percent Effect,[8],1.58%
same,Percent Effect,[9],5.13%
same,Percent Effect,[10],0.522%
CCc1nc(CN2CCCN(C(=O)c3cn[nH]c3CC)CC2)cs1,Percent Effect,[1],0.744%
same,Percent Effect,[2],17.9%
same,Percent Effect,[3],-17.5%
same,Percent Effect,[4],-0.282%
same,Percent Effect,[5],-6.97%
same,Percent Effect,[6],10.2%
same,Percent Effect,[7],-6.8%
same,Percent Effect,[8],6.22%
same,Percent Effect,[9],13.2%
same,Percent Effect,[10],-6.17%
CN(Cc1cn2ccccc2c1C#N)C1CCCN(c2cccnn2)C1 (stereo not given),Percent Effect,[1],-1.94%
same,Percent Effect,[2],-15.6%
same,Percent Effect,[3],10.5%
same,Percent Effect,[4],1.31%
same,Percent Effect,[5],-3.07%
same,Percent Effect,[6],13.7%
same,Percent Effect,[7],6.2%
same,Percent Effect,[8],13.7%
same,Percent Effect,[9],9.41%
same,Percent Effect,[10],-7.9%
COC(=O)CC(c1ccc(OC)c(OC)c1)c1oc(C)cc(=O)c1O (stereo not given),Percent Effect,[1],-11%
same,Percent Effect,[2],2.7%
same,Percent Effect,[3],0.92%
same,Percent Effect,[4],-4.75%
same,Percent Effect,[5],-10.1%
same,Percent Effect,[6],4.45%
same,Percent Effect,[7],14.4%
same,Percent Effect,[8],-0.532%
same,Percent Effect,[9],-2.44%
same,Percent Effect,[10],-0.871%
